Laboratory results from PubChem BioAssay (EPA / NIEHS).
Several values for one entry are separate records, joined by “and”; a condition that tells them apart may be missing. Equal entries are not always repeated. Activity calls are given as the source filed them. How the source made its calls: active means hit-call score of the fitted dose curve at least 0.9, where 1 is the maximum; inactive means score below 0.9.

read-out: matrix metalloproteinase-3 (MMP3), MMP3 (gene 4314); test: LTEA_HepaRG_MMP3: Life Technologies and Expression Analysis (LTEA) Assay for matrix metalloproteinase-3 (MMP3) using HepaRG (AID 2283519); settings: mRNA level, 48 h; actives raise or lower the signal
Method: LTEA_HepaRG is a cell based, multiplexed-readout assay that uses HepaRG, a human liver cell line, with measurements taken at 48 hours after chemical dosing on a 96-well plate.LTEA_HepaRG_MMP3 is one of 102 assay component(s) measured in the LTEA HepaRG cell culture assay. It is a marker of Fibrosis.Data from the assay component LTEA_HepaRG_MMP3 was analyzed into 1 endpoint. This assay endpoint, LTEA_HepaRG_MMP3, was analyzed with bidirectional fitting relative to DMSO as the negative control and baseline of activity. Using a type of inducible reporter, measures of mRNA induction for gain or loss-of-signal activity can be used to understand regulation of transcription factor activity. To generalize the intended target to other relatable targets, this assay endpoint is annotated to the protease intended target family, where the subfamily is matrix metalloproteinase.
A total of 1060 chemcials from the ToxCast library were tested in eight-point concentration-response experiments. Cell culture and cytotoxicity assays were conducted at Thermo Fisher Scientific's Custom Services facility (Madison, WI). A single lot of human HepaRG cells (Thermo Fisher Scientific, Frederick, MD) was used for the cell culture experiments. 96-well format collagen type I coated plates of human HepaRG cells were prepared using established methods. Briefly, cryopreserved HepaRG cells were thawed, plated at a density of approximately 100,000 cells/well in HepaRG Thaw, Plate, and General Purpose media (HPRG770, Thermo Fisher Scientific), and incubated for 48 hours. 0.5% DMSO was selected as vehicle control to balance the requisite need of DMSO in HepaRG cultures to maintain differentiation (for example, baseline metabolism, proportions of hepatocytes vs. cholangiocytes), while enabling further hepatic receptor pathway activation (for example, PXR and CAR) in response to chemical exposure. 48 hours after plating, the culture medium was replaced with HepaRG Serum-Free Incudtion Media. Cells were exposed to each test chemical in duplicate and maintained in CO2 incubators for another 48 hours. Chemical plates were thawed to room temperature and 200x concentrations of treatment groups were prepared. 8-point conentration-reponse curves were made with the highest exposure at 100 uM, followed by half-log dilutions, all in 0.5% DMSO. Each test plate contained variouse controls, induction positive controls (1mM phenobarbital), cytotoxicity positive controls ([…] aflatoxin B1), vehicle controls (0.5% DMSO), and total lysis controls (0.5% DMSO). Cell morphology images were taken using an Essen IncuCyte FLR automated microscope, with six 96-well plates imaged in about 24 minutes. Images were captured and exported and JPEG files. Spent culture media was transfered to black-well plates for the LDH assay, and remaining media was sorted at -80 C for later use. Cells were treated with RLT buffer and frozen until shipped for gene expression analysis. Total RNA was isolated from the cell suspension in 75 uL of Buffer RLT (Qiagen, Germantown, MD 20874) by Quintiles/Expression Analysis (Durham, NC) using a custom isolation procedure. Total RNA from each plate well was transferred to a preamplification plate. Fluidigm's 96.96 Dynamic ArrayTM (Fluidigm, Amsterdam, the Netherlands) technology was used for gene expression analyses by quantitative reverse transcription polymerase chain reaction (qRT-PCR, performed by Quintiles/Expression Analysis, Durham, NC)89. Standard TaqManTM Assays (Applied Biosystems/ThermoFisher Scientific, Foster City, CA) were used to assess the expression of 93 genes selected based on their selectivity and sensitivity to important hepatic receptors known to be modulated by environmental chemicals; importance in human hepatocyte functionality; and hepatotoxicity. […]

| Structure (SMILES) | outcome | AC50 |
| --- | --- | --- |
| Oc1cccc2cccnc12 | inactive |  |
| CC(C)(OO)c1ccccc1 | inactive |  |
| O=C(O)C(Cl)(Cl)Cl | inactive |  |
| O=C1C2(Cl)C3(Cl)C4(Cl)C(Cl)(Cl)C5(Cl)C3(Cl)C1(Cl)C5(Cl)C24Cl (stereo not given) | inactive |  |
| CCOP(=S)(OCC)SCSP(=S)(OCC)OCC | inactive |  |
| NC(=O)O | inactive |  |
| O=C(O)C(F)(F)C(F)(F)C(F)(F)C(F)(F)C(F)(F)C(F)(F)C(F)(F)C(F)(F)C(F)(F)C(F)(F)F | inactive |  |
| CC(=O)[O][Hg][c]1ccccc1 |  | 50 µM (active) |
| O=C(Nc1ccc2[nH]ccc2c1)c1cc2cc(F)ccc2n1Cc1cccc(F)c1 | inactive |  |
| CC(C)(C)CC(C)(C)c1ccc(O)cc1 | inactive |  |
| Cc1ccccc1N | inactive |  |
| COc1cc(-c2ccc(N)c(OC)c2)ccc1N |  | 39.3 µM (active) and 2.3 µM (active) |
| CCC(C)(C)c1ccc(O)c(C(C)(C)CC)c1 | inactive |  |
| Cn1sc(Cl)cc1=O | inactive |  |
| C[C@@H]1C[C@@H]([C@H](O)CC2CC(=O)NC(=O)C2)C(=O)[C@@H](C)C1 |  | 83.3 µM (active) |
| CCC(=O)C(CC(C)N(C)C)(c1ccccc1)c1ccccc1 (stereo not given) | inactive |  |
| C=CC(=O)OCCCCCC(C)C | inactive |  |
| CC(C)(c1ccccc1)c1ccc(O)c(C(C)(C)c2ccccc2)c1 | inactive |  |
| O=C(O)C(F)(F)C(F)(F)C(F)(F)C(F)(F)C(F)(F)C(F)(F)F | inactive |  |
| CCN1CCC2(CC1)COc1cc3c(cc12)N(C(=O)c1ccc(-c2ccc(-c4nnc(C)o4)cc2C)cc1)CC3 |  | 46.8 µM (active) |
| C=C(C)C(=O)[O][Sn]([CH2]CCC)([CH2]CCC)[CH2]CCC | inactive |  |
| O=[N+]([O-])c1ccc(O)c([N+](=O)[O-])c1 | inactive |  |
| ClCC(Cl)CCl | inactive |  |
| CC12CC1(C)C(=O)N(c1cc(Cl)cc(Cl)c1)C2=O (stereo not given) | inactive |  |
| ClC1(Cl)C2(Cl)C3(Cl)C4(Cl)C(Cl)(Cl)C5(Cl)C3(Cl)C1(Cl)C5(Cl)C24Cl (stereo not given) | inactive |  |
| C[C@]12CCC(=O)C[C@@H]1CC[C@@H]1[C@@H]2CC[C@]2(C)[C@@H](O)CC[C@@H]12 | inactive |  |
| CCOP(=S)(OCC)Oc1nc(Cl)c(Cl)cc1Cl | inactive |  |
| CC(C)(C)c1cc(O)ccc1O | inactive |  |
| CCCCCCCCc1ccc(O)cc1 | inactive |  |
| O=c1[nH]c(=O)[nH]c(=O)[nH]1 | inactive |  |
